The values that follow come from PubChem BioAssay.

The source made the active and inactive calls.

The test system of test [1] is Plasmodium falciparum Sir2 (PF13_0152, Sir2A). The test is described as follows: Plasmodium falciparum Sir2A binding compounds – biochemical, small-molecule microarray, 635 nm fluorescence, primary screen (AID 1098).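 Also: score merges spot fluorescence intensity with its signal-to-noise ratio.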 Particulars: fluorescence 635 nm, higher = more signal.
The nature of test [2]: probe aDKK1 binding to arrayed compounds – biochemical, biotinylated probe, 635/667 nm fluorescence, primary screen (AID 1099).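 Also: score merges 667nm spot fluorescence with signal to noise across triplicate slides.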 Particulars: small-molecule microarray, higher = more signal.
Test [3] in a line: probe aCHRDL2 binding to arrayed compounds – biochemical, biotinylated probe, 635/667 nm fluorescence, primary screen (AID 1100). The conditions noted are these: small-molecule microarray, higher = more signal.
A short description of test [4]: change in splice reporter luminescence, either direction, cell-based, HEK293, spliceosome inhibition project, primary screen (AID 1101).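 Also: HEK293 cells carrying a splicing-competent luciferase reporter gene; test concentration not given here.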 The conditions noted are these: HEK293 splicing luciferase reporter, 24 h, higher = more signal, called active from +8 up or from −8 down. Background: In a reporter assay the amount or activity of a reporter protein is the signal.
Test [5] has as its target Fibroblast growth factor 10 (Homo sapiens) (UniProt O15520). As to the kind of experiment: compounds binding fibroblast growth factor 10 – biochemical, small-molecule microarray, 635 nm fluorescence, primary screen (AID 1102). Particulars: FGF10 binding, fluorescence 635 nm, higher = more signal.
In test [6] the test system is glycogen synthase kinase-3 (GSK3A per assay name; protocol says GSK3B). As to the kind of experiment: compounds binding glycogen synthase kinase-3 – biochemical, small-molecule microarray, 635 nm fluorescence, GSK3A, primary screen (AID 1103). Also: the record names both GSK3A and GSK3B. Particulars: fluorescence 635 nm, higher = more signal.
Test [7] addresses Epidermal growth factor receptor (Homo sapiens) (UniProt P00533). As to the kind of experiment: compounds binding epidermal growth factor receptor – biochemical, small-molecule microarray, 635 nm fluorescence, primary screen (AID 1104).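 Also: score merges 667 nm emission intensity with spot signal to noise over triplicate slides.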 Particulars: EGFR binding, higher = more signal.
Test [8] deals with Follistatin-related protein 3 (Homo sapiens) (UniProt O95633). The test is described as follows: compounds binding follistatin-related protein 3 – biochemical, small-molecule microarray, 635 nm fluorescence, primary screen (AID 1105).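 Also: score merges emission near 667 nm and signal to noise per printed spot across three slides.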 Particulars: FSTL3 binding, higher = more signal.
Test [9] has as its target Dickkopf-related protein 1 (Homo sapiens) (UniProt O94907). The test is described as follows: small molecules binding DKK1 protein – biochemical, small-molecule microarray, 635 nm fluorescence scan, primary screen (AID 1106).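 Also: score merges emission near 667 nm with signal to noise over three replicate slides.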 Particulars: higher = more signal.
In test [10] the test system is Inhibin beta A chain (activin A). The test is described as follows: small molecules binding activin A – biochemical, small-molecule microarray, 635 nm fluorescence scan, primary screen (AID 1107).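 Also: mouse activin A protein probed at 4.33 µg/mL on printed slides; score merges bound-protein fluorescence near 667 nm with spot signal-to-noise.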 Particulars: INHBA, higher = more signal.
For test [11], the system named is Human papillomavirus type 1a protein E7 (residues 44-93). As to the kind of experiment: small molecules binding HPV E7 44-93 – biochemical, small-molecule microarray, residues 44-93, 635 nm fluorescence, primary screen (AID 1108).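 Also: E7 fragment applied at 1 µg/mL in TBST for 1 h at 4 C; score combines spot fluorescence with its signal to noise ratio.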 The conditions noted are these: fluorescence 635 nm, higher = more signal.
Test [12] in a line: hepatitis C replication reporter changes, two-sided – Huh7 cells, luciferase reporter, HCV replication inhibitor project, primary screen (AID 1109).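 Also: huh7 hepatoma cells harbouring a luciferase neomycin HCV replicon reporter; luciferase luminescence as measure of HCV replicon replication; test concentration not given here.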 The conditions noted are these: Huh7 HCV replicon luciferase reporter, 48 h; higher = more signal.
The target in test [13] is Left-right determination factor 2 (Homo sapiens) (UniProt O00292). As to the kind of experiment: small molecules binding LEFTY2 protein – biochemical, small-molecule microarray, 635 nm fluorescence scan, primary screen (AID 1110). The conditions noted are these: higher = more signal.
Test [14] addresses Calmodulin-1 (Homo sapiens) (UniProt P0DP23). The test is described as follows: small molecules binding calmodulin-1 with EGTA – biochemical, small-molecule microarray, Cy5-labelled CALM1, profiling panel (AID 1111).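 Also: labelled calmodulin applied in Tris saline Tween buffer holding calcium plus EGTA and DTT.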 Particulars: Cy5-CALM1 binding fluorescence, higher = more signal.
For test [15] the target is unchanged. As to the kind of experiment: small molecules binding Ca-loaded calmodulin-1 – biochemical, small-molecule microarray, Cy5-labelled CALM1, plus calcium, artefact control for SMM control-protein annotation, profiling panel (AID 1112).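 Also: score merges spot fluorescence with signal to noise from triplicate slides.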 Particulars: Cy5-CALM1 binding fluorescence, higher = more signal.
Test [16] can be described thus: probe aWnt5a binding to arrayed compounds – biochemical, biotinylated probe, 635/667 nm fluorescence, primary screen (AID 1113).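 Also: score merges 667 nm fluorescence intensity with signal-to-noise per printed feature.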 Particulars: small-molecule microarray, higher = more signal.
Test [17] can be described thus: probe aShh binding to arrayed compounds – biochemical, biotinylated probe, 635/667 nm fluorescence, primary screen (AID 1114).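 Also: probe is biotin-labelled aShh protein from a stem cell growth factor screen; measures binding of labelled protein to compounds printed on the slide; score merges feature fluorescence at 667 nm with signal-to-noise.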 The conditions noted are these: small-molecule microarray, higher = more signal.
The nature of test [18]: probe aNog binding to arrayed compounds – biochemical, biotinylated probe, 635/667 nm fluorescence, primary screen (AID 1115).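 Also: probe is biotinylated aNog protein used at 0.15 µg/mL for 1 h at 4 C; z-score combines 667 nm fluorescence of each spot with its signal to noise.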 Particulars: small-molecule microarray, higher = more signal.
Test [19] has as its target Torsin-1A-interacting protein 1 (Homo sapiens) (UniProt Q5JTV8). As to the kind of experiment: compound microarray binding of lysate hLAP1 – cell lysate, small-molecule microarray, COS7 lysate, 635/667 nm fluorescence, primary screen (AID 1116). Particulars: 635 nm fluorescence, higher = more signal.
In test [20] the target is Alpha-bungarotoxin (Bungarus multicinctus) (UniProt P60615). As to the kind of experiment: compounds binding labelled alpha-BTX control protein – biochemical, small-molecule microarray, Alexa647 label, 635/667 nm fluorescence, artefact control for SMM control protein annotation, profiling panel (AID 1117). The conditions noted are these: alpha-BTX-A647 binding fluorescence, higher = more signal.
Chain of Alpha-bungarotoxin (Bungarus multicinctus) (P60615 whole entry, looked up): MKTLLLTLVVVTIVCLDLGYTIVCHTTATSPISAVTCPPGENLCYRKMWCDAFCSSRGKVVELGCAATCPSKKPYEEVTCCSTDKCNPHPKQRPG

Chain of Dickkopf-related protein 1 (Homo sapiens) (O94907 whole entry, looked up): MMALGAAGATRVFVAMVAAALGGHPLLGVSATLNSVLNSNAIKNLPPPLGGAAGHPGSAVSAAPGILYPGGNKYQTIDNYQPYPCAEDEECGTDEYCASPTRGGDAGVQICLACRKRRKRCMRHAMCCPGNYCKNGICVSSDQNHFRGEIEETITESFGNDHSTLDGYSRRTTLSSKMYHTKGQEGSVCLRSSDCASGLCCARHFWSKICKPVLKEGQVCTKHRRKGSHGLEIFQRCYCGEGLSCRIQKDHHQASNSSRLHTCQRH
Chain of Epidermal growth factor receptor (Homo sapiens) (P00533 whole entry, looked up): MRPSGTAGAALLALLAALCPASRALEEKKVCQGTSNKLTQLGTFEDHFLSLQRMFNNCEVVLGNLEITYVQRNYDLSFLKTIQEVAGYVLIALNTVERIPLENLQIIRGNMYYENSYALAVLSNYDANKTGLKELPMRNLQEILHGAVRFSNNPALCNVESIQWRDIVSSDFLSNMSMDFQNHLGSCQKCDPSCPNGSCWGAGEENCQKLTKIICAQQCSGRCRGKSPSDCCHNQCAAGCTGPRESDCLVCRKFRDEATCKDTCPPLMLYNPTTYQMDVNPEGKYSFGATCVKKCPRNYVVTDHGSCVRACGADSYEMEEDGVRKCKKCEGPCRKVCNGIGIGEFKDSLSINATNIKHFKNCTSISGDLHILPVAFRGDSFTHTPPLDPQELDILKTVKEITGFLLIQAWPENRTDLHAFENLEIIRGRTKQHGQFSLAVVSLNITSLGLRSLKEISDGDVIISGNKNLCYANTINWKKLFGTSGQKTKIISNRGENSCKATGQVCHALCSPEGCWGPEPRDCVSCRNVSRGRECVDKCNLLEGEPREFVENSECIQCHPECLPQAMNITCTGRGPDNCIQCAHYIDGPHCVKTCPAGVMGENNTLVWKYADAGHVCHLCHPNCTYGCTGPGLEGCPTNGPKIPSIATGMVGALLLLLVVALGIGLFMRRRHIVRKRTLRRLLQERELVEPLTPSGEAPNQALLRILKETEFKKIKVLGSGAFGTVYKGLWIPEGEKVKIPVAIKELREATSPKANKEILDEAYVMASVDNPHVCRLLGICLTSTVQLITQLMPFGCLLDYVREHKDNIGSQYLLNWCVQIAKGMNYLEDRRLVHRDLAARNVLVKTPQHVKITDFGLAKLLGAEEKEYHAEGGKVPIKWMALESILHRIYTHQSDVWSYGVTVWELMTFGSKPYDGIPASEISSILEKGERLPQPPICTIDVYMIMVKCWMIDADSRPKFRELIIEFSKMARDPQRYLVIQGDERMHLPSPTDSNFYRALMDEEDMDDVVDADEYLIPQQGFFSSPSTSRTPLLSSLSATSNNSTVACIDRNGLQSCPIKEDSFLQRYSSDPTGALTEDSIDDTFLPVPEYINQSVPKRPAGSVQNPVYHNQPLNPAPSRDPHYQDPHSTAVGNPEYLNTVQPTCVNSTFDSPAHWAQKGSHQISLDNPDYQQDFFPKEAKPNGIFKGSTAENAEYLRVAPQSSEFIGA
Chain of Left-right determination factor 2 (Homo sapiens) (O00292 whole entry, looked up): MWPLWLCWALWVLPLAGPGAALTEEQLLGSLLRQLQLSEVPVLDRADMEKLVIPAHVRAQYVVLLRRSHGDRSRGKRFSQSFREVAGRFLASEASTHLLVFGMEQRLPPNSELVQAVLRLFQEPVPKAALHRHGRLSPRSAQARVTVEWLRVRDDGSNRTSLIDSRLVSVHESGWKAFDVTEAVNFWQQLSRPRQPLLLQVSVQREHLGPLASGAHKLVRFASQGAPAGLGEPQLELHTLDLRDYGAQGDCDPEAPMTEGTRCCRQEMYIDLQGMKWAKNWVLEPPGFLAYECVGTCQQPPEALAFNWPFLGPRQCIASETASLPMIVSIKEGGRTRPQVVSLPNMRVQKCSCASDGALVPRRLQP
Chain of Torsin-1A-interacting protein 1 (Homo sapiens) (Q5JTV8 whole entry, looked up): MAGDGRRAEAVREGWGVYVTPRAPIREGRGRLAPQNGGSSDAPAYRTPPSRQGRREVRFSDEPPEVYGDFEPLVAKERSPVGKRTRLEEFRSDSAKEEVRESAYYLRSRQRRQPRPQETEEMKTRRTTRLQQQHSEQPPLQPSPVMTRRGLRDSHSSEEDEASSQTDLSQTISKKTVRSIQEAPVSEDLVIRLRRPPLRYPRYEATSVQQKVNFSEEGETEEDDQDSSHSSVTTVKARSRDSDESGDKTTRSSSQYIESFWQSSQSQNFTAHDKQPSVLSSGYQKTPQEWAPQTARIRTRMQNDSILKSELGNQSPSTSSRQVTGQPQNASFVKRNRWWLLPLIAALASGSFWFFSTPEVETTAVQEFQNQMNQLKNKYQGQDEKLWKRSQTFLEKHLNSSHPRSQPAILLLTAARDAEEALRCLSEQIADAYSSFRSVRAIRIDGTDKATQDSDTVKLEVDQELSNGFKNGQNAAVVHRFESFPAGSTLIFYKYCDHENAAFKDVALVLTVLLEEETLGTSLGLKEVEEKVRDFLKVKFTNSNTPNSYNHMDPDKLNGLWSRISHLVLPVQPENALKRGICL
Chain of Fibroblast growth factor 10 (Homo sapiens) (O15520 whole entry, looked up): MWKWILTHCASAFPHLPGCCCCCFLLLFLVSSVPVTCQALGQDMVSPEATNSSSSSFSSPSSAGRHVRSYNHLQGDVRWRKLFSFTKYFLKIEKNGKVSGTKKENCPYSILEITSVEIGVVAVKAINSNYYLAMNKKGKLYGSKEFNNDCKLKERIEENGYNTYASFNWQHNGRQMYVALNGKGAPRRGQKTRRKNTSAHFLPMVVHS
Chain of Follistatin-related protein 3 (Homo sapiens) (O95633 whole entry, looked up): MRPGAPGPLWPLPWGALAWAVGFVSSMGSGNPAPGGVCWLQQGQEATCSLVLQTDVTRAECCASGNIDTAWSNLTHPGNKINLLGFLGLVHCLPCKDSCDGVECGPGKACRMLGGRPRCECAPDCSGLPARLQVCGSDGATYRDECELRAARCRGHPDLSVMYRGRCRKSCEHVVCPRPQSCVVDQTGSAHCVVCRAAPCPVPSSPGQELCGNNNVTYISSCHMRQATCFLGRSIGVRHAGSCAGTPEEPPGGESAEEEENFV

Turning to `CCCC[C@H]1OB(O)C[C@H]2C1=C(COc1ccccc1)C[C@H]1C(=O)N(Cc3ccccc3)C(=O)[C@H]12`, the composite z-score is 0.412 in test [1]; -0.154 in [2]; -0.283 in test [3]; 0.509 in test [5]; 0.103 in test [6]; -0.248 in test [7]. For the same compound, the composite z-score in [8] amounted to 0.581; in [9] it was 0.193; in test [10], 0.78; in [11], 1.38; in [13] it was 0.377; in test [14], 0.324. The composite z-score is -0.774 in test [15]; -0.176 in test [16]; -0.0709 in test [17]; -0.273 in test [18]; -0.0868 in test [19]; 1.04 in test [20]. Also, the z-score in test [4] is -0.788 (inactive); in test [12], -1.72.

With `C=C(CCCC)C(=O)CC[C@H](OC(=O)c1ccccc1-c1ccccc1C(=O)O)c1ccc(CO)o1`, the composite z-score was 1.15 in test [1]; -0.28 in [2]; -0.635 in test [3]; 1.51 in test [5]; 1.1 in test [6]; 0.264 in [7]. For the same compound, the composite z-score in [8] turned out to be 1.2; in test [9] it was 1.02; in [10], 0.64; in test [11] it was 1.42; in test [13], 0.645; in test [14] it was 0.856. Also, the composite z-score in test [15] is -0.771; in test [16], -0.0458; in test [17], -0.108; in test [18] it was 0.238; in test [19] it was 0.876; in test [20], 1.65. Also, the z-score in test [4] is 0.144 (inactive); in test [12] it was -0.872.

In the case of `CC1CC/C=C\[C@H]2OC34C=CCN(CCN5CCOCC5)C(=O)[C@H]3N(CCCCCO)C(=O)[C@@H]4C2C(=O)O1` (stereo not given in full), the composite z-score in test [1] is -0.31; in test [2], -0.605; in [3], -0.824; in test [5] it was -0.352; in test [6], -0.444; in [7] it was -0.559. The composite z-score in test [8] is -0.507; in [9], -0.0732; in [10], 1.01; in [11] it was -1.78; in test [13], 0.0111; in test [14], -1.87. Moreover, the composite z-score was -1.59 in test [15]; -0.224 in [16]; -0.0769 in test [17]; -0.321 in test [18]; -0.595 in [19]; -1.06 in [20]. The z-score was -0.282 (inactive) in test [4] and 0.824 in test [12].

On to `O=C1O[C@@H](c2ccccc2)[C@@H](c2ccccc2)N2[C@@H](c3ccc(O)cc3)[C@]3(C(=O)Nc4ccc(C#CCCO)cc43)[C@@H](C(=O)N3CCCCCCC3)[C@H]12`, for which the composite z-score in test [1] was determined as 1.83; in [2], 1.7; in test [3], 1.07; in test [5], 0.837; in [6] it was 0.78; in [7] it was 0.201. Besides, the composite z-score in [8] was found to be 1.43; in test [9] it was 0.843; in test [10], 1.67; in [11], 0.777; in test [13], 0.51; in test [14], 2.37. In addition, the composite z-score in test [15] is 1.05; in [16] it was 0.861; in test [17], -0.116; in test [18], 2.68; in [19] it was 3.66; in [20], 2.14. Further, the z-score in test [4] is 0.62 (inactive); in test [12] it was -1.18.

As to `CC1(C)C(=O)C(c2ccccc2)=C2CN3C(=O)N(CCc4ccccc4)C(=O)C3(Cc3ccccc3)C=C21` (stereo not given), the composite z-score is 0.155 in [1]; 1.06 in [2]; 1.12 in test [3]; 0.363 in [5]; 0.182 in test [6]; -0.0726 in test [7]. Further, the composite z-score in [8] is 0.949; in [9], -1.03; in test [10], 1.09; in test [11], 1.03; in test [13] it was -0.0283; in test [14] it was 1.03. The composite z-score in test [15] is 0.9; in test [16] it was 0.0633; in test [17] it was 0.375; in [18], 0.578; in [19], -0.0882; in test [20] it was 1.68. Further, the results for the z-score in test [4] and in [12] were 0.917 (inactive) and -1.58, respectively.

Regarding `[N-]=[N+]=NCc1ccccc1C[C@@]1(C(=O)NCc2ccccc2)N=C(c2ccc(OCCCO)cc2)O[C@@H]1c1ccccc1CN=[N+]=[N-]`, the composite z-score in [1] was 1.39; in test [2], 1.09; in [3], 1.06; in test [5], 0.639; in [6], 1.13; in test [7], -0.286. In addition, the composite z-score in test [8] is -0.0894; in test [9], -0.242; in [10], 0.123; in test [11] it was -0.0428; in test [13] it was -0.372; in test [14] it was 1.51. The composite z-score amounted to 0.924 in [15]; 0.178 in [16]; 0.274 in test [17]; 1.88 in test [18]; 2.59 in test [19]; 1.49 in test [20]. Besides, the z-score was 0.48 (inactive) in test [4] and -2.52 in test [12].
